These results are taken from PubChem BioAssay (NCATS).

SMILES strings stand for the structures. Records with an inconclusive call do not appear. Values without a mark were called inactive. Calls of active or inactive are those of the source. The call rests on the fitted dose curve; in most records, active means well fitted inhibition curve with a large enough effect; inconclusive means small, poorly fitted or top-dose-only effect; inactive means flat fitted curve, though single readings scatter.
On the % scale 0 is the no-effect control and ±100 the full control effect; potency means the concentration at half of the fitted maximal effect.

In one assay the test system is CRL-7250. The experiment in a line: Cytotoxic Profiling of Annotated Libraries Using Quantitative High-Throughput Screening (AID 1296008). Further: nearly all actives have a fitted effect of over 60% in size. To be noted: Five cell lines viability, CellTiter-Glo ATP luminescence, 48-72 h; max response: active compounds read low. In a few lines: (§1)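 Cytotoxicity was measured as CellTiter-Glo ATP luminescence, read after 10 min at room temperature. Compound treatment of the cells lasted 48 or 72 hr at 37 degrees Celsius in a qHTS format.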
On the technique in general: Cellular ATP, detected with luciferase, serves as a proxy for viable cell number.
As to `CCOc1ccc(Oc2ccc(OCc3cc(F)ccc3F)cc2)c(N)c1`, the outcome was inactive.

For the compound `Cc1ccc2c(c1)[C@H]1CN(C)CC[C@H]1N2C(=O)CSc1nnnn1-c1ccc(Cl)cc1`, the max response is 0.988%. Regarding `C=C1C2(C)CC3C(C)(O)C4=CC(=O)OC(C)(C)C4=CCC3(C)C13C(=O)OC(C)C3(O)C2=O` (centres undefined), the max response is -8.29%. As for `Fc1cc(F)c2c(c1)C1C=CCC1C(c1cccnc1)N2` (centres undefined), the Potency was 5.8 µM (active). On to `CCCN(CCC)[C@@H]1CCc2ccc3[nH]c(C#N)cc3c2C1`, for which the compound was called inactive. With `C[C@]12CC[C@H](O)C[C@@H]1CC[C@@H]1[C@@H]2CC[C@]2(C)[C@@H](C3=CC(=O)OC3)CC[C@]12O`, the Potency was 4.53 µM (active). In the case of `CC1=CC(=O)[C@@H](O)[C@@]2(C)C1C[C@H]1OC(=O)[C@H](O)[C@@]3(O)[C@@H](C)[C@@H](O)[C@H](O)C2[C@@]13C` (some centres undefined), the Potency is 2.86 µM (active). Take `c1ccc([C@@H]2C[C@H]2NC2CCNCC2)cc1`: the max response is -8.87%. `CC(=O)OC[C@]12[C@H](OC(C)=O)C(=O)[C@@H]3[C@@H](O)[C@@]14O[C@@]3(C)COC(=O)c1cccnc1[C@@H](C)[C@H](C)C(=O)O[C@@H]([C@H](OC(C)=O)[C@@H]2OC(C)=O)[C@]4(C)O`: the compound was called inactive. Take `Cc1c(N[C@@H](c2nnc(-c3ccc(C#N)cc3)o2)[C@H](C)O)ccc(C#N)c1Cl`: the result was inactive. For the compound `COc1ccc2c(c1)c(CCN(C)C)cn2S(=O)(=O)c1ccccc1`, the max response was 1.29%.

A further assay deals with HEK293. The assay is described as above. Conditions: Five cell lines viability, CellTiter-Glo ATP luminescence, 48-72 h; max response: active compounds read low. In a few lines: as §1
Take `CN(C)[C@@H]1C(=O)C(C(N)=O)=C(O)[C@@]2(O)C(=O)C3=C(O)c4c(O)ccc(Cl)c4[C@@](C)(O)C3C[C@@H]12` (some centres undefined): the max response is 0.697%.

Turning to `CC(C)[C@H](NC(=O)c1nn(Cc2ccc(F)cc2)c2ccccc12)C(N)=O`, the max response is -11.8%. Consider `COC1CCCC(C)OC(=O)Cc2cc(O)cc(O)c2C(=O)C1` (centres undefined), for which the Potency was 3.6 µM (active). As for `COc1cc(C(=O)N2CC[C@@H](O)[C@@H](N)C2)cc2nc(-c3cc4ccccc4n3CC3CC3)n(C)c12`, the Potency is 14.8 µM (active). `C=C1C(=O)CC2OC2(C)CC2OC(=O)C(=C)C2C(O)C1OC(=O)/C(C)=C\C` (centres undefined): the Potency was 4.53 µM (active). As to `C#C[C@]1(O)CC[C@H]2[C@@H]3CC[C@H]4Cc5nc6nc7ccccc7n6cc5C[C@]4(C)[C@H]3CC[C@@]21C`, the Potency is 14.6 µM (active). For `CC(C)[C@H]1OC(=O)[C@H](Cc2ccccc2)N(C)C(=O)[C@@H](C(C)C)OC(=O)[C@H](Cc2ccccc2)N(C)C(=O)[C@@H](C(C)C)OC(=O)[C@H](Cc2ccccc2)N(C)C1=O`, the Potency was 6.11 µM (active).

Regarding `CCC1C2CC3C4N(C)c5ccccc5C45CC(C2C5O)N3C1O` (centres undefined), the call was inactive. `COc1cc(O)c2c(c1)CCC[C@@H](O)[C@H](O)C(=O)/C=C\C[C@H](C)OC2=O`: the Potency is 6.4 µM (active).

As to `CCCCCCC1C(=O)O[C@H](C)[C@H](NC(=O)c2cccc(NC=O)c2O)C(=O)O[C@@H](C)[C@@H]1OC(=O)CC(C)C` (some centres undefined), the Potency is 0.164 µM (active).

As to `C[C@@H]1O[C@@H](OC2CCC3(C=O)C(CCC4C3CCC3(C)C(C5=CC(=O)OC5)C(O)CC43O)C2)[C@H](O)[C@H](O)[C@H]1O[C@@H]1O[C@H](CO)[C@@H](O)[C@H](O)[C@H]1O` (some centres undefined), the Potency was 3.85 µM (active). With `C=C(C)C(=O)O[C@H]1[C@@H]2[C@H](C)C(=O)O[C@@H]2C[C@@H](C)[C@@H]2C=CC(=O)[C@]21C`, the Potency is 3.6 µM (active). For `CCN1C[C@]2(COC)CC[C@H](O)[C@@]34C5C[C@@H]6[C@@H](OC)C[C@@](OC(C)=O)(C5[C@@H]6OC(C)=O)[C@H]([C@H](OC)C23)[C@@H]14` (some centres undefined), the max response is 3.98%. `C[C@]12CC[C@H](O)C[C@@]1(O)CC[C@@H]1[C@@H]2CC[C@]2(C)[C@@H](c3ccc(=O)oc3)CC[C@]12O`: the Potency was 0.0517 µM (active). For `CC(=O)O[C@H]1C[C@]2(O)[C@@H]3CC[C@@H]4C[C@@H](O)CC[C@]4(C)[C@H]3CC[C@]2(C)[C@H]1c1ccc(=O)oc1`, the Potency is 0.0461 µM (active). Same read-out and setting: with `COC1CC(O[C@H]2CC[C@@]3(C)C(CCC4C3CC[C@]3(C)C(C5=CC(=O)OC5)CCC43O)C2)OC(C)C1OC1OC(COC2OC(CO)C(O)C(O)C2O)C(O)C(O)C1O` (some centres undefined) the figure was 1.74 µM (active).

For the compound `C=C(C)[C@@]12O[C@@H]1[C@@]1(C)C(=CC2=O)CC[C@@H](OC(C)=O)[C@@H]1C`, the Potency was 3.26 µM (active). Turning to `CN1Cc2c(ccc3c2OCO3)[C@@H]2[C@H]1c1cc3c(cc1C[C@@H]2O)OCO3`, the Potency was 3.6 µM (active).
